High-throughput results as filed in PubChem.
AHR act: activates the human aryl hydrocarbon receptor; P35869; AHR-responsive luciferase reporter cells, luminescence; activation, % at 5 µM; 2.5% of 320,000 active; AID 2796; in the data active = activation above about 47%;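 also: 0% = vehicle wells and 100% = reference agonist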
Target sequence (P35869 whole entry, looked up): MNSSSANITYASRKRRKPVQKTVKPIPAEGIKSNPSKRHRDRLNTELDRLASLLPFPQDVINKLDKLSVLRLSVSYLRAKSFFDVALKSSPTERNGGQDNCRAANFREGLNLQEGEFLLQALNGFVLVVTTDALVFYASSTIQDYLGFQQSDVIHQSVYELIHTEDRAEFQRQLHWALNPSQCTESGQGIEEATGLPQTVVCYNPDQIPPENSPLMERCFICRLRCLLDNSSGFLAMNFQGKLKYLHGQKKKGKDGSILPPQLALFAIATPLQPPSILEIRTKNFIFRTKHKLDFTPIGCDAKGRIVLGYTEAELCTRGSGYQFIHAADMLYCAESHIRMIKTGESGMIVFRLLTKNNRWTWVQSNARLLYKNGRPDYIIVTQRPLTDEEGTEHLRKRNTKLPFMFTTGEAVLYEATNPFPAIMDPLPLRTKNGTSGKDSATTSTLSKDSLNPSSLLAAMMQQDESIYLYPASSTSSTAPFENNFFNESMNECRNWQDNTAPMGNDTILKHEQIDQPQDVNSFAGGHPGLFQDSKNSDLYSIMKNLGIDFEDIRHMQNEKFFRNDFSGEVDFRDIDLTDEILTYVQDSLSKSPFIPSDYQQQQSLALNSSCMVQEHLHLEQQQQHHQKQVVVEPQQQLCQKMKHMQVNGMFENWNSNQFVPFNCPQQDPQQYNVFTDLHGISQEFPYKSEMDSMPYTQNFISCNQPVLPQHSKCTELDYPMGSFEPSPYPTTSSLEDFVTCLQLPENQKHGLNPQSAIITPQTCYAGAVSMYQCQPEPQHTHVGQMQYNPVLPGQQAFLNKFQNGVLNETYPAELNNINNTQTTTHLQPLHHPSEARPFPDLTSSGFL
HSF1 inhib: HSF1 inhibition | NIH3T3-HGL HSE-luciferase, MG132-induced, luminescence 8 h; hits give low values | activity change, negative = inhibition, % at 7.5 µM (by protocol) | 0.77% of 300,000 active | AID 2098;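 active = more than half of replicate wells show activity change below -50%, luminescence cut by over half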;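 also: luciferase reports HSF-1 transcriptional activity via heat shock element; 0% = median of DMSO wells and -100% = zero luminescence signal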
HSF-1 act: increases HSF-1 driven luciferase reporter signal; NIH3T3-HGL HSF-1 luciferase reporter, MG132, 8 h; 100% = twice DMSO control signal; activation, % at 9 µM; 1.7% of 300,000 active;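 active = mean replicate activation of at least 50% with a set share of replicates each reaching 50%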;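 also: 0% = median of the neutral control wells and 100% = twice that signal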
FXN GAA850 act: increases GAA850 frataxin promoter reporter activity | HEK293 lucGAA850 FXN promoter luciferase reporter, 24 h; percent of 10 µM SAHA response | activation, % at 6 µM | 0.56% of 360,000 active | AID 540364;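 active = activation above the average of all compounds screened plus 3 SD, cutoff fixed separately per campaign, cut at about 7.5% in these data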;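 also: 0% = DMSO wells and 100% = 10 µM SAHA wells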
* = called active by the depositor; ? = inconclusive; nt = no result shown. In the library only some 4.6% were active in any assay of this set; here they are far more common.

SMILES | AHR act | HSF1 inhib | HSF-1 act | FXN GAA850 act
COC(=O)c1nnn(-c2nonc2N)c1CSc1nc2ccccc2o1 | 2.5 | 0.7 | 19.5 | 0.8
Cc1ccc(Cn2ncc3c(N4CCN(C)CC4)ncnc32)cc1 | 4.3 | -74.6* | -81.1 | -1.4
COc1cccc(OC)c1C(=O)Nc1ccc(N2CCCC2)cc1 | 49.5* | -1.2 | 10.8 | 1.0
CC(=O)Nc1ccc2oc(-c3ccccc3Br)nc2c1 | -5.4 | 9.2 | ? | 5.9
CCOC(=O)c1nnc(-c2ccc(C)cc2)nc1Sc1cccc(Cl)c1 | 6.6 | -0.5 | 6.7 | -1.0
CC(C)(C)OC(=O)N[C@@H](Cc1ccccc1)c1nnc(SCC(=O)c2ccc(Cl)cc2)o1 | -1.1 | 11.8 | 55.0* | -1.7
c1cc(CNc2ccc3c(c2)OCCO3)ccn1 | 16.0 | -77.8* | -79.9 | -9.3
COc1cccc(C(=O)Cn2c(=N)n(C)c3ccccc32)c1 | 51.7* | 25.4 | 24.8 | -3.0
Cn1nc(-c2ccccn2)nc2c(=O)n(C)c(=O)nc1-2 | -13.7 | -94.3* | -94.3 | -17.6
O=C(/C=C/c1ccc2c(c1)OCO2)c1ccccn1 | 9.0 | 34.8 | 60.2* | 3.2
CC(C)c1ccccc1NS(=O)(=O)N(C)C | -3.5 | -4.9 | -12.5 | 1.5
Cc1ccc(S(=O)(=O)NCC(=O)N(CC(=O)NCC2CCCO2)Cc2ccc(Cl)cc2)cc1 (centres undefined) | -0.3 | 18.3 | 51.6* | -0.8
O=C1CCCC2=C1Sc1ccc(Cl)cc1N2 | 44.3 | 0.5 | 11.4 | -3.0
COc1cc(Nc2nnc(C)s2)c(Cl)cc1Cl | 71.2* | 0.8 | 8.8 | 0.6
Cc1c(Cl)cccc1-c1ccc(/C=N/n2cnnc2)o1 | -2.0 | 4.5 | 7.8 | 2.1
O=c1[nH]c2ccccc2nc1CCc1ccccc1 | 58.3* | 8.0 | 10.4 | 6.2
O=C(NCCc1csc(-c2cccnc2)n1)c1ccccc1 | 3.9 | -8.5 | -14.3 | 0.1
CC(C)C(NC(=O)C12CC3CC(CC(C3)C1)C2)C(=O)NC1=NCCS1 (centres undefined) | 0.8 | -40.3 | -55.9 | nt
CCCN1CCN(C(=O)c2cc(COc3ccc4ncccc4c3)on2)CC1 | -4.3 | -57.0* | -66.3 | -1.9
Cc1cccc(/C=N/NC(=O)c2ccc(NC(=O)c3ccc(F)cc3)cc2)n1 | -2.0 | 7.4 | 8.5 | 2.2
COc1ccc(CCN(Cc2ccc(C(C)C)cc2)S(=O)(=O)c2ccc(S(=O)(=O)N(C)C)cc2)cc1OC | 3.3 | 9.3 | 31.2 | 2.8
Oc1cc(-c2ccccc2)c2ccccc2c1 | 3.7 | 116.8 | 157.1* | 0.2
CCn1c2ccccc2c2cc(NC(=O)COC(=O)c3cc(Cl)c(N)cc3OC)ccc21 | 72.9* | 1.3 | 3.0 | 0.9
COCCCNc1nc2cc(OC)c(OC)cc2c2nc(-c3ccccc3)nn12 | 8.9 | -10.1 | -23.9 | -2.9
CC1=Nc2cc(C(=O)N3CCCC3)ccc2Sc2c(C)ccc(C)c21 | 2.5 | 42.5 | ? | -4.9
SMILES | AHR act | HSF1 inhib | HSF-1 act | FXN GAA850 act
COc1cccc(-c2nc(N3CCCCC3)c3ccccc3n2)c1O | 31.4 | -7.5 | 2.5 | 4.3
CSC(=S)N/N=C/c1ccc(N(C)C)cc1 | 51.1* | 23.3 | ? | 2.5
C=CCn1c(O)c(N=NC(=S)Nc2cccc(OC)c2)c2ccccc21 | 61.4* | 5.7 | 14.4 | -1.1
O=c1cc(-c2ccccc2Cl)oc2c(Br)ccc(O)c12 | 47.4* | 13.5 | 15.7 | -0.2
COc1ccc(Br)cc1C(=O)Nc1ccccc1N1CCCC1 | 28.0 | 14.2 | 27.6 | -1.5
S=c1[nH]nc(-c2ccccn2)n1/N=C/c1ccccc1 | 7.8 | -5.8 | -6.3 | 0.4
CC(C)(C)c1ccc(C(=O)Nc2ccc(F)cc2)s1 | 0.7 | 34.4 | 78.5* | 3.9
Cc1ccc(NC(=O)[C@@H](C)NC(=O)[C@@H]2Cc3ccccc3CN2)cc1 | 1.8 | -54.9* | -64.4 | 2.4
Cc1cccc(N/C=C/C(=O)c2cccs2)c1C | 58.9* | 10.4 | 8.1 | -0.9
Nc1ccc(-c2nc3ccccc3s2)cn1 | 13.6 | 17.4 | 43.3 | 4.3
O=C1/C(=C/c2ccc([N+](=O)[O-])cc2)Oc2cc(O)ccc21 | nt | 61.4 | 72.6* | -1.9
COc1ccc(C(=O)Nn2c(SCC(=O)N3CCC(C)CC3)nc3ccccc3c2=O)cc1 | 2.9 | -65.6* | -73.4 | -10.9
Cc1nn(-c2ccccc2)c(Cl)c1C1C(C#N)=C(N)Oc2c1c(C)nn2-c1ccccc1 (centres undefined) | 4.7 | 5.4 | -0.7 | 1.7
O=C(O)CCn1c(SCCOc2ccccc2F)nc2ccccc21 | nt | 0.7 | -5.7 | 1.4
